The values that follow come from the antibiotic and cytotoxicity screens of Wong et al. (2023).

Molecules are shown by their SMILES. Among all 39,000 compounds or so, about 3,300 (8.5%) were called active. Many of the other results were omitted from the sample, so actives are more common in it than they were.

The assay concerns HepG2. Description: cytotoxicity call (relative viability < 0.9). Conditions: 10 µM.
For `NC(=O)Cn1c(=O)c2ccccc2n(CC(N)=O)c1=O`, the cytotoxicity call was “inactive”. The entry for `COc1cc(C=CC(=O)O)cc(OC)c1OC` is “inactive”; for `C[C@@H]1CCCCO[C@@H](CN(C)C(=O)c2ccccc2)[C@H](C)CN([C@@H](C)CO)C(=O)c2cc(NS(=O)(=O)c3ccccc3)ccc2O1` it is “inactive”; for `c1ccc2cc3nc4c(ccc5ccccc54)nc3cc2c1` it is “inactive”.

Consider `COc1ccc2c3c([nH]c2c1)[C@H](CO)N(CC1CCCCC1)C[C@]13CN(C1)C(=O)Nc1cccc(c1)F`, for which the cytotoxicity call is “inactive”. As to `C[C@H]1CN([C@@H](C)CO)C(=O)Cc2cc(NS(=O)(=O)c3ccc(F)cc3)ccc2O[C@@H]1CN(C)Cc1ccc(Oc2ccccc2)cc1`, the cytotoxicity call is “inactive”. The entry for `COc1ccc(S(=O)(=O)N[C@@H]2CC[C@@H](CC(=O)N3CCC(Cc4ccccc4)CC3)O[C@H]2CO)cc1` is “inactive”; for `C[C@@H]1CN([C@H](C)CO)C(=O)c2cc(NC(=O)CCC(F)(F)F)ccc2O[C@@H](C)CCCCO[C@H]1CN(C)C(=O)C1CCCCC1` it is “inactive”; for `COCC(=O)N1C[C@H](C)[C@H](OC)CN(C)C(=O)c2ccc(NC(=O)Nc3ccccc3)cc2OC[C@H]1C` it is “inactive”. Under `O=C(C[C@@H]1CC[C@H](NS(=O)(=O)c2ccccc2)[C@H](CO)O1)NCc1ccncn1` stands “inactive”. For the molecule `Cn1cnc(S(=O)(=O)N2C[C@H](O)COC[C@H]3O[C@@H](CC(=O)NCc4cc(F)cc(F)c4)CC[C@@H]32)c1`, the cytotoxicity call is “inactive”. The entry for `C[C@@H]1CN([C@H](C)CO)C(=O)c2cc(NC(=O)Cc3cn(C)c4ccccc34)ccc2O[C@H]1CN(C)C(=O)Nc1cccc2ccccc12` is “inactive”; for `COc1ccc(NC(=O)Nc2ccc3c(c2)C(=O)N([C@@H](C)CO)C[C@@H](C)[C@@H](CN(C)Cc2ccc(Oc4ccccc4)cc2)O3)cc1` it is “active”. The entry for `CC(/C=C/C(=O)NO)=C\c1ccccc1OCc1cn(-c2cccc(N(S(=O)(=O)c3ccc(C)cc3)S(=O)(=O)c3ccc(C)cc3)c2)nn1` is “active”. Consider `O=C(OCc1cccc(O)c1O[C@@H]1O[C@H](CO)[C@@H](O)[C@H](O)[C@H]1O)[C@]1(O)C(=O)[C@@H]2C=C[C@H]1c1c2ccc(O)c1O`, for which the cytotoxicity call was “inactive”. Under `COc1ccc(NC(=O)Nc2ccc3c(c2)C(=O)N([C@@H](C)CO)C[C@H](C)[C@H](CN(C)S(=O)(=O)c2ccc(OC)cc2)OCCCC[C@@H](C)O3)cc1` stands “inactive”; under `ON/C=N\c1nonc1-c1cccnc1`, “inactive”.

Regarding `C[C@H]1CCCCO[C@H](CN(C)CC2CCCCC2)[C@@H](C)CN([C@@H](C)CO)C(=O)c2cc(NC(=O)Nc3ccccc3)ccc2O1`, the cytotoxicity call is “inactive”.

On to `CO[C@@H]1CN(C)C(=O)c2cc(NC(=O)NC(C)C)ccc2OC[C@H](C)N(Cc2ccc(-c3ccccn3)cc2)C[C@H]1C`, for which the cytotoxicity call was “inactive”. For the molecule `COc1ccc(CN(C)C[C@H]2OCCCC[C@@H](C)Oc3ccc(NS(=O)(=O)c4ccc(OC)cc4)cc3C(=O)N([C@@H](C)CO)C[C@@H]2C)cc1`, the cytotoxicity call was “inactive”. The entry for `CCCNC(=O)N1C[C@@H](C)[C@@H](OC)CN(C)C(=O)c2cc(NS(=O)(=O)CC(F)(F)F)ccc2OC[C@H]1C` is “inactive”; for `COc1cc(C2c3cc4c(cc3C(OC3OC5COC(c6cccs6)OC5C(O)C3O)C3COC(=O)C23)OCO4)cc(OC)c1O` (centres undefined) it is “active”. Under `C[C@@H]1CN([C@@H](C)CO)C(=O)c2cc(NC(=O)C3CCCCC3)ccc2O[C@H]1CN(C)Cc1ccc(Cl)c(Cl)c1` stands “inactive”. Under `C[C@H]1CCCCO[C@H](CN(C)C(=O)C2CCCCC2)[C@@H](C)CN([C@@H](C)CO)C(=O)c2cc(NC(=O)Nc3ccc(F)cc3)ccc2O1` stands “active”; under `COc1ccccc1C#Cc1ccc2c(c1)O[C@@H](CN(C)Cc1ccncc1)[C@H](C)CN([C@H](C)CO)S2(=O)=O`, “inactive”.

For the molecule `Cc1noc(C)c1S(=O)(=O)N(C)C[C@@H]1Oc2ccc(N(C)C)cc2CC(=O)N([C@@H](C)CO)C[C@H]1C`, the cytotoxicity call is “inactive”. Under `CCS(=O)(=O)N1C[C@]2(CCN(CC2)C(=O)Nc2c(noc2C)C)c2c(n(c3cc(ccc23)OC)C)[C@@H]1CO` stands “inactive”. Under `C[C@@H]1CN([C@H](C)CO)C(=O)Cc2cc(NC(=O)Nc3ccc(C(F)(F)F)cc3)ccc2O[C@@H]1CN(C)Cc1ccc(C(=O)O)cc1` stands “inactive”. The entry for `Cc1ccc(S(=O)(=O)Nc2ccc3c(c2)C(=O)N([C@H](C)CO)C[C@@H](C)[C@H](CN(C)C(=O)Nc2ccc(C(F)(F)F)cc2)OCCCC[C@@H](C)O3)cc1` is “inactive”.

For the molecule `C[C@H]1CN([C@@H](C)CO)C(=O)c2cccc(NC(=O)Nc3ccc4c(c3)OCO4)c2O[C@@H]1CN(C)S(=O)(=O)c1cn(C)cn1`, the cytotoxicity call is “inactive”. For the molecule `Cc1ccc(S(=O)(=O)N(C)C[C@@H]2OCCCC[C@@H](C)Oc3ccc(NC(=O)NC4CCCCC4)cc3C(=O)N([C@@H](C)CO)C[C@H]2C)cc1`, the cytotoxicity call is “inactive”. The entry for `COc1ccc(CN(C)C[C@H]2Oc3ccc(NC(=O)Nc4cccc5ccccc45)cc3C(=O)N([C@@H](C)CO)C[C@@H]2C)cc1` is “inactive”; for `O=C(CNCCO)Nc1ccc(F)c(Cl)c1` it is “inactive”. With `CC(C)NC(=O)Nc1ccc2c(c1)C(=O)N([C@H](C)CO)C[C@@H](C)[C@H](CN(C)Cc1ccc(Cl)c(Cl)c1)OCCCC[C@@H](C)O2`, the cytotoxicity call was “active”.

For the molecule `C[C@@H]1CN([C@@H](C)CO)C(=O)c2cccc(NC(=O)C3CC3)c2O[C@@H]1CN(C)S(=O)(=O)c1cccs1`, the cytotoxicity call was “inactive”. Under `COc1ccc(CN(C)C[C@@H]2Oc3ccc(NC(=O)Nc4cccc5ccccc45)cc3C(=O)N([C@H](C)CO)C[C@H]2C)cc1` stands “inactive”; under `C[C@H](CO)N1C[C@H](C)[C@@H](CN(C)CC2CCCCC2)Oc2ccc(NC(=O)Nc3ccc(F)cc3)cc2C1=O`, “inactive”; under `C[C@H](CO)N1C[C@H](C)[C@H](CN(C)Cc2ccc(C(=O)Nc3ccccc3N)cc2)Oc2ccc(NC(=O)Nc3ccc4c(c3)OCO4)cc2CC1=O`, “inactive”. The entry for `Cc1noc(C)c1S(=O)(=O)Nc1ccc2c(c1)C(=O)N([C@@H](C)CO)C[C@H](C)[C@@H](CN(C)S(=O)(=O)c1ccc(F)cc1)O2` is “inactive”; for `C[C@@H]1CN([C@H](C)CO)C(=O)c2cc(NC(=O)Nc3cccc4ccccc34)ccc2O[C@@H]1CN(C)Cc1ccc(C(F)(F)F)cc1` it is “inactive”; for `C[C@@H]1CN([C@H](C)CO)C(=O)c2cc(NC(=O)CCN3CCOCC3)ccc2O[C@H]1CN(C)C(=O)Nc1ccc2c(c1)OCO2` it is “active”. Under `C[C@H]1CCCCO[C@H](CN(C)Cc2ccccc2)[C@@H](C)CN([C@@H](C)CO)C(=O)c2cc(NC(=O)Nc3ccc(F)cc3)ccc2O1` stands “active”; under `COc1ccc(S(=O)(=O)Nc2ccc3c(c2)C(=O)N([C@@H](C)CO)C[C@@H](C)[C@H](CN(C)C(=O)c2ccccc2)OCCCC[C@@H](C)O3)cc1`, “inactive”; under `COc1ccc(S(=O)(=O)Nc2ccc3c(c2)C(=O)N([C@@H](C)CO)C[C@H](C)[C@H](CN(C)Cc2ccc(C(F)(F)F)cc2)OCCCC[C@H](C)O3)cc1`, “active”.

With `CC[C@H](C)n1ncn(-c2ccc(N3CCN(c4ccc(OC[C@H]5CO[C@](Cn6cncn6)(c6ccc(Cl)cc6Cl)O5)cc4)CC3)cc2)c1=O`, the cytotoxicity call is “inactive”. The entry for `C=CC[C@@H](CC(=O)N(CCO)Cc1ccccc1)C(=O)NC[C@@H](OC(=O)[C@@H](CC=C)Cc1ccc(F)cc1)c1ccccc1` is “inactive”. The entry for `C[C@H]1CN([C@@H](C)CO)C(=O)c2cccc(NS(=O)(=O)c3cn(C)cn3)c2O[C@@H]1CN(C)C(=O)Nc1ccc2c(c1)OCO2` is “inactive”; for `C[N+](C)(C)CCCCNC(=O)[C@H]1C[C@H]2C(=O)N[C@@H](CCCC[N+](C)(C)C)C(=O)N2[C@H]1c1cccc(OCCO)c1` it is “inactive”.
